We go through 40 compounds from PubChem BioAssay (EPA / NIEHS).

Activity calls are given as the source filed them. The calls were made as follows: active = hit-call score of the fitted dose curve at least 0.9, where 1 is the maximum; inconclusive = response in the unintended direction; inactive = score below 0.9.

Estrogen receptor beta (Homo sapiens), sequence (Q92731 whole entry, looked up, the tested form may be a part): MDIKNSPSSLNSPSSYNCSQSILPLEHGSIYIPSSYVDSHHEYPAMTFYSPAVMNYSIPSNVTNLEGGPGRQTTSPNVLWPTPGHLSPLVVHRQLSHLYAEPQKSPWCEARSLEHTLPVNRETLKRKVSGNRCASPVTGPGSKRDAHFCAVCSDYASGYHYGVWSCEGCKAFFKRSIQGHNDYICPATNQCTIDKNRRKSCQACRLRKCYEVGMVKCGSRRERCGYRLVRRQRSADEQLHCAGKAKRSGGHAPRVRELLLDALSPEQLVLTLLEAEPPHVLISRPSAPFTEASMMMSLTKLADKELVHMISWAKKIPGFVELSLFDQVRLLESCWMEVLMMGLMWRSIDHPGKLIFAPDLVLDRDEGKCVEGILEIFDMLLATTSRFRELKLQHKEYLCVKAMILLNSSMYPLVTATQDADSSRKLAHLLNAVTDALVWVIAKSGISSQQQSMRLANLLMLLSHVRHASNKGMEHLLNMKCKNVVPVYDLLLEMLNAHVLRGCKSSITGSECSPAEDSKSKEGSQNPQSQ

For this test, the target named is Estrogen receptor beta (Homo sapiens) (UniProt Q92731). Kind of test: OT_ER_ERbERb_1440: Odyssey Thera (OT) 24-hour HEK293T Protein-Complementation Assay for Estrogen Receptor-beta/-beta Homodimer (AID 2283380).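 Also: scored as signal increase over DMSO baseline for both agonists and antagonists.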 The method, then:
OT_ER_ERbERb_1440 is a cell-based assay that uses HEK293T, a human kidney cell line, with measurements taken at 24 hours after chemical dosing in a 384-well plate.OT_ER_ERbERb_1440 is one of one assay component(s) measured or calculated from the OT_ER_ERbERb_1440 assay. It is designed to make measurements of protein fragment complementation, a form of binding reporter, as detected with fluorescence intensity signals by Protein-fragment Complementation technology.Data from the assay component OT_ER_ERbERb_1440 was analyzed into 1 assay endpoint. This assay endpoint, OT_ER_ERbERb_1440, was analyzed in the positive analysis fitting direction relative to DMSO as the negative control and baseline of activity. Using a type of binding reporter, measures of receptor for gain-of-signal activity can be used to understand the binding at the pathway-level as they relate to the gene ESR2. Furthermore, this assay endpoint can be referred to as a primary readout, because the performed assay has only produced 1 assay endpoint. To generalize the intended target to other relatable targets, this assay endpoint is annotated to the nuclear receptor intended target family, where the subfamily is steroidal.
Protein-fragment complementation assay, or PCA, is a method for the identification and quantification of protein-protein interactions. In the PCA, the proteins of interest ("bait" and "prey") are each covalently linked to fragments of a third protein (e.g. DHFR, which acts as a "reporter"). Interaction between the bait and the prey proteins brings the fragments of the reporter protein in close proximity to allow them to form a functional reporter protein whose activity can be measured. The OT ER beta / ER beta assay is a homodimer PCA of the ligand binding domain (LBD; amino acids 310-547) of human ER beta stably expressed in HEK293T cells. […] Cells are fixed in 4 percent formaldehyde and stained with Draq5 (BioStatus) to identify cells prior to signal detection. Fluorescent signal in the basal state of the assay is very low and is primarily punctuate and cytoplasmic. Modulation of this assay is quantified as an increase in mean fluorescence intensity in the nucleus (for agonists) or in the nucleus and cytoplasm (antagonists) relative to vehicle controls, and can be quantified on a high content imaging device or a laser scanning cytometer. The latter instrument is favored for this assay because of the rapid mode of data acquisition, the ability to acquire data from the entire cell population in a well (as opposed to a fraction of the well on the high content devices) and the larger dynamic range typically achieved with this instrument. To assess sensitivity of the ER beta/ER beta LBD assay to ligand, cells were treated with the ER agonist 17- beta-estradiol (E2) in 10-point concentration- response format for 24 hours and monitored response on a laser scanning plate cytometer (Acumen eX3; TTP Lab Tech).
Consider `CC(=O)OC[C@H]1O[C@@](COC(C)=O)(O[C@H]2O[C@H](COC(C)=O)[C@@H](OC(C)=O)[C@H](OC(C)=O)[C@H]2OC(C)=O)[C@@H](OC(C)=O)[C@@H]1OC(C)=O`, for which the call was inactive.
`O=C(O)c1cc(N=Nc2ccc(S(=O)(=O)Nc3ccccn3)cc2)ccc1O`: the outcome was inactive.
Consider `CCOCCOCCOCCO`, for which the result was inactive.
With `O=C(NS(=O)(=O)/C=C/c1ccccc1)c1ccc(F)cc1Cl`, the result was inactive.
On the same count and under the same terms, the entry for `Nc1cccc(N)c1` is “inactive”.
As for `O=C1OC(=O)C2C3C=CC(C3)C12` (stereo not given), the result was inactive.
Same read-out and setting: the entry for `CC/C(=C\C(=N/O)C(N)=O)C(C)[N+](=O)[O-]` (stereo not given) is “inactive”; for `O=C(O)CCN(C1(C(=O)NO)CCCC1)S(=O)(=O)c1ccc(Oc2ccc(F)cc2)cc1` it is “inactive”; for `COC(=O)c1c(Cl)c(Cl)c(C(=O)OC)c(Cl)c1Cl` it is “inactive”.
In the case of `O=C(O)c1cccc(N(Cc2cccnc2)c2ccc(OC(F)F)c(OC(F)F)c2)c1`, the result was inactive.
Consider `O=C1CCC(N2C(=O)c3ccccc3C2=O)C(=O)N1` (stereo not given), for which the compound was classed as inactive.
Turning to `CC1(C)C(=O)N(Br)C(=O)N1Br`, the result was inactive.
With `Nc1nc2ncc(CNc3ccc(C(=O)N[C@@H](CCC(=O)O)C(=O)O)cc3)nc2c(=O)[nH]1`, the compound was called inactive.
As for `CCC(C)(C)C(=O)O[C@H]1C[C@@H](C)C=C2C=C[C@H](C)[C@H](CC[C@@H]3C[C@@H](O)CC(=O)O3)[C@H]21`, the result was inactive.
Consider `On1ccccc1=S`, for which the compound was classed as inactive.
On to `COc1cccc(-c2ccc(/C=C\CN3CCCCCC3)cc2Cl)c1`, for which the compound was classed as inactive.
Turning to `Cc1c(-c2cccnc2)c2ccccc2n1CCCCC(=O)O`, the outcome was inactive.
`CCN(C(=O)c1cc(C)cc(OC[C@H](C)Nc2ccncc2)c1)C(C)C`: the compound was classed as inactive.
On the same count and under the same terms, next, `CN(C)c1ccc(Cc2ccc(N(C)C)cc2)cc1`: “inactive”.
Take `CCCCCCCCO`: the outcome was inactive.
For orientation: AC50 means the midpoint of the concentration-response curve, whichever way the signal moves. On to `Oc1ccc2c(c1)-c1ccccc1C2`, for which the AC50 was 11 µM (active).
As for `CC[C@H](C)C(=O)O[C@H]1C[C@@H](C)C=C2C=C[C@H](C)[C@H](CC[C@@H]3C[C@@H](O)CC(=O)O3)[C@H]21`, the result was inactive.
The same measure, in the same setting: next, `C1=CCCC=CCCC=CCC1`: “inactive”.
On the same count and under the same terms, the entry for `Cc1ccc(N)cc1O` is “inactive”.
For the compound `Cn1c(=O)cc(Oc2ccc(F)cc2F)c2cnc(NCC(C)(C)O)nc21`, the outcome was inactive.
In the case of `CC[C@H]1OC(=O)[C@H](C)[C@@H](O[C@H]2C[C@@](C)(OC)[C@@H](O)[C@H](C)O2)[C@H](C)[C@@H](O[C@@H]2O[C@H](C)C[C@H](N(C)C)[C@H]2O)[C@](C)(O)C[C@@H](C)C(=O)[C@H](C)[C@@H](O)[C@]1(C)O`, the call was inactive.
Take `CCCCCCCCCCCCCCCO`: the call was inactive.
Consider `O=C1CCCCCN1`, for which the compound was called inactive.
Take `COCCOc1cc2cc(C(=O)NC3CCN(C(C)C)CC3)n(CC(=O)Nc3ccc(Cl)cn3)c2cn1`: the AC50 is 58 µM (active).
With `COc1ccc(/C=C/S(=O)(=O)NC(=O)c2ccc(C)cc2Cl)cc1`, the compound was called inactive.
As to `C=CC(=C)CCC=C(C)C`, the compound was called inactive.
In the case of `O=C(CCCCCCCCc1cccnc1)N1CCC(C=C(c2ccccc2)c2ccccc2)CC1`, the AC50 is 11.9 µM (active).
As to `Cc1[nH]cnc1C[C@H]1CCc2c(C)c3ccccc3n2C1=O`, the result was inactive.
The same measure, in the same setting: the entry for `CCOC(=O)CC(CC(=O)OCC)(OC(C)=O)C(=O)OCC` is “inactive”; for `Cc1ccc(O)cc1` it is “inactive”.
With `CCOCCO`, the call was inactive.
Turning to `COc1ccc2sc(C(=O)Nc3nnn[nH]3)c(OC(C)C)c2c1`, the outcome was inactive.
Same read-out and setting: the entry for `CCOc1cccc(-n2cc(C(=O)N3CCN(c4cc(C(=O)O)c5ccccc5c4)CC3)nc2-c2ccc(C)cc2)c1` is “inactive”; for `Fc1ccccc1[C@@H](F)COC1CCC(Nc2ncnc3[nH]ncc23)CC1` (stereo not given in full) it is “inactive”; for `CNS(=O)(=O)c1cc(C(=O)N2CCC(CCN3C4CCC3CC(n3c(C)nc5ccccc53)C4)(c3cccc(F)c3)CC2)c(Cl)cc1F` (stereo not given) it is “inactive”.
